Experimental data as given in PubChem BioAssay (NCATS).
Results filed as inconclusive are left out. Entries that show only a call come without a potency. Calls of active or inactive are those of the source. The call rests on the fitted dose curve; in most records, active means well fitted curve in the direction sought with a large enough effect; inconclusive means small, poorly fitted or top-dose-only effect, or another doubt; inactive means no such curve, though single readings can be large; an effect the other way counts as inactive or inconclusive.

Legend:
[1] = qHTS of pediatric cancer cell lines to identify multiple opportunities for drug repurposing: Confirmatory screen for LAN-5 cells (AID 1347113); conditions: LAN-5 neuroblastoma cell viability; further: nearly all actives have a fitted effect of over 65% in size
How it was run: (§1)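 Viability after 48 h compound treatment at 37C, 500-1,000 cells/well, read as ATP luminescence with CellTiter-Glo. Primary screens used 11-point (MIPE, 0.78 nM-46 µM) or 8-point (NPC, 0.59 nM-46 µM) final concentrations; follow-up screens used 11-point dilutions.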

[2] = qHTS of pediatric cancer cell lines to identify multiple opportunities for drug repurposing: Confirmatory screen for DAOY cells (AID 1347114); conditions: DAOY medulloblastoma cells viability, cytotoxicity qHTS; further: nearly all actives have a fitted effect of over 65% in size
How it was run: (§2)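 Viability measured as metabolically active cells via CellTiter-Glo luminescence following 48 hours of compound exposure, 11-point dilutions in confirmatory testing. 500-1,000 cells/well plated 5 hours before dosing; controls were DMSO and 2.3 µM bortezomib.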

[3] = qHTS of pediatric cancer cell lines to identify multiple opportunities for drug repurposing: Confirmatory screen for NB-EBc1 cells (AID 1347115); conditions: NB-EBc1 neuroblastoma cells, viability (cytotoxicity);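 further: cells exposed to compound for 48 h before the viability read; nearly all actives have a fitted effect of over 45% in size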
How it was run: as §1

[4] = qHTS of pediatric cancer cell lines to identify multiple opportunities for drug repurposing: Confirmatory screen for SJ-GBM2 cells (AID 1347116); conditions: SJ-GBM2 glioblastoma cells, viability; further: nearly all actives have a fitted effect of over 60% in size
How it was run: as §2

[5] = qHTS of pediatric cancer cell lines to identify multiple opportunities for drug repurposing: Confirmatory screen for BT-37 cells (AID 1347117); conditions: BT-37 pediatric cancer cells, viability; further: nearly all actives have a fitted effect of over 55% in size
How it was run: as §1

[6] = qHTS of pediatric cancer cell lines to identify multiple opportunities for drug repurposing: Confirmatory screen for TC32 cells (AID 1347118); conditions: TC32 Ewing sarcoma cells viability qHTS;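 further: cells exposed to compound for 48 h before the read; nearly all actives have a fitted effect of over 65% in size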
How it was run: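 qHTS, TC32, 48 h drug treatment, CellTiter-Glo luminescence as a proxy for metabolically active cells; primary top concentration 46 µM (MIPE 11-pt, NPC 8-pt); confirmatory 11-pt.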

[7] = qHTS of pediatric cancer cell lines to identify multiple opportunities for drug repurposing: Confirmatory screen for MG 63 (6-TG R) cells (AID 1347119); conditions: MG-63 (6-TG resistant) osteosarcoma viability; further: nearly all actives have a fitted effect of over 55% in size
How it was run: as §1

[8] = qHTS of pediatric cancer cell lines to identify multiple opportunities for drug repurposing: Confirmatory screen for control Hh wild type fibroblast cells (AID 1347121); conditions: viability qHTS; further: nearly all actives have a fitted effect of over 70% in size
How it was run: as §1

[9] = qHTS of pediatric cancer cell lines to identify multiple opportunities for drug repurposing: Confirmatory screen for U-2 OS cells (AID 1347122); conditions: U-2 OS osteosarcoma cell viability; further: nearly all actives have a fitted effect of over 65% in size
How it was run: as §1

[10] = qHTS of pediatric cancer cell lines to identify multiple opportunities for drug repurposing: Confirmatory screen for Rh41 cells (AID 1347123); conditions: Rh41 rhabdomyosarcoma cells, viability/cytotoxicity qHTS;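 further: 48 h compound exposure; nearly all actives have a fitted effect of over 60% in size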
How it was run: as §1

[11] = qHTS of pediatric cancer cell lines to identify multiple opportunities for drug repurposing: Confirmatory screen for RD cells (AID 1347124); conditions: RD rhabdomyosarcoma cell viability
How it was run: as §1

[12] = qHTS of pediatric cancer cell lines to identify multiple opportunities for drug repurposing: Confirmatory screen for Rh18 cells (AID 1347125); conditions: Rh18 rhabdomyosarcoma cells, viability; further: nearly all actives have a fitted effect of over 55% in size
How it was run: as §1

[13] = qHTS of pediatric cancer cell lines to identify multiple opportunities for drug repurposing: Confirmatory screen for Rh30 cells (AID 1347126); conditions: Rh30 rhabdomyosarcoma cell viability; further: nearly all actives have a fitted effect of over 55% in size
How it was run: as §1

[14] = qHTS of pediatric cancer cell lines to identify multiple opportunities for drug repurposing: Confirmatory screen for Saos-2 cells (AID 1347127); conditions: Saos-2 osteosarcoma cell viability; further: nearly all actives have a fitted effect of over 60% in size
How it was run: as §1

[15] = qHTS of pediatric cancer cell lines to identify multiple opportunities for drug repurposing: Confirmatory screen for OHS-50 cells (AID 1347128); conditions: OHS-50 osteosarcoma cells viability
How it was run: as §1

[16] = qHTS of pediatric cancer cell lines to identify multiple opportunities for drug repurposing: Confirmatory screen for SK-N-SH cells (AID 1347129); conditions: SK-N-SH neuroblastoma cell viability;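 further: cells exposed to compound for 48 h before viability read; nearly all actives have a fitted effect of over 60% in size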
How it was run: as §1

[17] = biological target: N-terminal Xaa-Pro-Lys N-methyltransferase 1 (Homo sapiens) (UniProt Q9BV86); experiment: qHTS Assay for Inhibitors of N-terminal methyltransferase 1 (NTMT1): LOPAC validation of the NTMT1 SAHH-coupled ThioGlo3 Assay (AID 1347143); conditions: recombinant NTMT1, SAHH-coupled ThioGlo3 fluorescence; series mostly up to 114 µM;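 further: SAH from peptide methylation measured as thiol fluorescence via SAHH coupling and ThioGlo3; nearly all actives have a fitted effect of over 70% in size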
Sequence of N-terminal Xaa-Pro-Lys N-methyltransferase 1 (Homo sapiens) (Q9BV86 whole entry, looked up): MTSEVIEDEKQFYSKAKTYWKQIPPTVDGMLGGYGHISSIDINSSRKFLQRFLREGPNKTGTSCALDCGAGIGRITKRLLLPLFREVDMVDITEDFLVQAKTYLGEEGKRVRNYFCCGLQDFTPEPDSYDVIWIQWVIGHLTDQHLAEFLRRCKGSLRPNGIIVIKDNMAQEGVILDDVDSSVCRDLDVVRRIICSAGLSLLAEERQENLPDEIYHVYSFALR
How it was run: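 Steps: dispense 125nM NTMT1; pin-transfer test compounds at several concentrations, with 1uM RCC1-6 peptide as control; incubate 1 min; start with reagent holding 100uM SAM, 10uM SAHH, 15uM ThioGlo3; read at 0 and 30 min.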

[18] = tested on: Zika virus NS2B-NS3 protease (unlinked); experiment: Optimization of GU AMC qHTS for Zika virus inhibitors: Unlinked NS2B-NS3 protease assay (AID 1347151); conditions: recombinant ZIKV NS2B-NS3 protease, fluorogenic AMC substrate; series mostly up to 52.5 µM; further: nearly all actives have a fitted effect of over 80% in size
How it was run: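 Fluorescence gain (340/450 nm) over 15 min at room temperature, ~20% conversion, gave percent inhibition fitted to a 4-parameter Hill equation; enzyme was unlinked NS2B-NS3 (25 nM final), pH 8.0 Tris buffer.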

Furin (Homo sapiens) = Furin (Homo sapiens) (UniProt P09958); experiment: Furin counterscreen qHTS for Zika virus inhibitors (AID 1347149); conditions: furin enzymatic counterscreen, fluorogenic substrate; series mostly up to 57.5 µM; further: nearly all actives have a fitted effect of over 70% in size
Sequence of Furin (Homo sapiens) (P09958 whole entry, looked up): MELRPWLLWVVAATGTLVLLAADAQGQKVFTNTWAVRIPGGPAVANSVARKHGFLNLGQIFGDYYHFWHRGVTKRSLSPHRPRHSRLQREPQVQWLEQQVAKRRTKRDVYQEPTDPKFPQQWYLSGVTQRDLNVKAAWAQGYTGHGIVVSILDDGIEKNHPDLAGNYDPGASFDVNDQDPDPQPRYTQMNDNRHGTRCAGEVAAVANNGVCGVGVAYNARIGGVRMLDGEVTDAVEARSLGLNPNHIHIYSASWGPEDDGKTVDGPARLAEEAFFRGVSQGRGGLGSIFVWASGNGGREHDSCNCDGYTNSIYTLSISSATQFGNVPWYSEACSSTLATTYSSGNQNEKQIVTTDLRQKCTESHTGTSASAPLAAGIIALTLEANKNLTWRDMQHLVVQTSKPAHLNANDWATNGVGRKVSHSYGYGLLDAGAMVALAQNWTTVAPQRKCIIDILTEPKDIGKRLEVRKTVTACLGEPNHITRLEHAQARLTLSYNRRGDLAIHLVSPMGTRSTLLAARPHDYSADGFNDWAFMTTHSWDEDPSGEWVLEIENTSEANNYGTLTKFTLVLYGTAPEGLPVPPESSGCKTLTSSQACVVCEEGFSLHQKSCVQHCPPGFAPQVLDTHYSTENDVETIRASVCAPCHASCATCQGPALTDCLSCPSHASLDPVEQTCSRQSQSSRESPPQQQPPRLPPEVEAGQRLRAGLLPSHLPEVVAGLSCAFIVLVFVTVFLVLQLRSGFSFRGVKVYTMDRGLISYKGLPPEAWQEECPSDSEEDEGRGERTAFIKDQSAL
How it was run: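 Counterscreen measures cleavage of 2 microM BOC-RVRR-AMC, below its ~15 microM Km, by 5 nM full-length human furin at pH 7.0 after a 15-min compound preincubation. Inhibition derives from the 15-min fluorescence increase at 37C.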

[19] = tested on: Zika virus NS2B-NS3 protease (linked construct); experiment: Confirmatory screen NINDS AMC qHTS for Zika virus inhibitors (AID 1347152); conditions: Purified linked NS2B-NS3, AMC substrate fluorescence; series mostly up to 56.6 µM; further: nearly all actives have a fitted effect of over 70% in size
How it was run: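 IC50s from 4-parameter Hill fits of percent inhibition, based on AMC fluorescence gain (340/450 nm) over 15 min with 10 microM Bz-Nle-KRR-AMC. Enzyme: 1 nM linked NS2B-NS3 in Tris-HCl pH 8.0; 15-min compound preincubation.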
Potency means the concentration at half of the fitted maximal effect.

SMILES: C[CH2][Hg][S]c1ccccc1C(=O)O
- Potency [1]: 4.65 µM (active)
- Potency [2]: 3.29 µM (active)
- Potency [3]: 7.37 µM (active)
- Potency [4]: 7.37 µM (active)
- Potency [5]: 8.27 µM (active)
- Potency [6]: 2.93 µM (active)
- Potency [7]: 5.22 µM (active)
- Potency [8]: 16.5 µM (active)
- Potency [9]: 8.27 µM (active)
- Potency [10]: 1.17 µM (active)
- Potency [11]: 7.37 µM (active)
- Potency [12]: 16.5 µM (active)
- Potency [13]: 4.14 µM (active)
- Potency [14]: 2.93 µM (active)
- Potency [15]: 9.27 µM (active)
- Potency [16]: 5.26 µM (active)

SMILES: CC(C)(C)c1o[nH]c(=O)c1CC(N)C(=O)O (centres undefined)
- Potency [17]: inactive
- Potency [18]: inactive

SMILES: CN1CCc2cc(O)cc3c2[C@H]1Cc1ccc(O)c(O)c1-3
- Potency [17]: 35.5 µM (active)
- Potency [18]: 23.8 µM (active)

SMILES: C[N+](C)(C)CCOC(=O)CBr
- Potency [17]: inactive
- Potency [18]: inactive

SMILES: CC(C)NP(=O)(NC(C)C)OP(=O)(NC(C)C)NC(C)C
- Potency [17]: inactive
- Potency [18]: inactive

SMILES: NC(Cc1cc(O)c(O)cc1O)C(=O)O (centres undefined)
- Potency [17]: 44.7 µM (active)
- Potency [18]: 7.52 µM (active)

SMILES: C[C@H]1C2Cc3ccc(O)cc3[C@@]1(C)CCN2CC1CC1
- Potency [17]: inactive

SMILES: COc1ccc2c(c1O)-c1cccc3c1[C@@H](C2)N(C)CC3
- Potency [17]: 56.2 µM (active)
- Potency [18]: 29.9 µM (active)

SMILES: NCCCP(=O)(O)O
- Potency [17]: inactive
- Potency [18]: inactive

SMILES: CC(=O)c1c(O)c(C)c(O)c(Cc2c(O)c3c(c(C(=O)/C=C/c4ccccc4)c2O)OC(C)(C)C=C3)c1O
- Potency [17]: 50.1 µM (active)
- Potency [18]: 11.9 µM (active)

SMILES: NCCc1ccc(S(=O)(=O)F)cc1
- Potency [17]: inactive
- Potency [18]: inactive

SMILES: Nc1cc2c(ncn2CCOCP(=O)(O)O)c(=O)[nH]1
- Potency [17]: inactive
- Potency [18]: inactive

SMILES: C[C@@H]1O[C@@H](O[C@H]2C[C@@H](O)[C@]3(CO)[C@@H]4C(CC[C@]3(O)C2)[C@@]2(O)CC[C@H]([C@@H]3COC(=O)C3)[C@@]2(C)C[C@H]4O)[C@H](O)[C@H](O)[C@H]1O (some centres undefined)
- Potency [17]: inactive
- Potency [18]: inactive

SMILES: CN1C2CCC1CC(OC(c1ccccc1)c1ccccc1N)C2 (centres undefined)
- Potency [17]: inactive
- Potency [18]: inactive

SMILES: C[C@H](N)Cc1cccc(C(F)(F)F)c1
- Potency [17]: inactive
- Potency [18]: inactive

SMILES: CCCN1CCc2cc(O)cc3c2[C@H]1Cc1ccc(O)c(O)c1-3
- Potency [17]: 35.5 µM (active)
- Potency [18]: 26.7 µM (active)

SMILES: C[N+](C)(C)CC#CCOC(=O)Nc1cccc(Cl)c1
- Potency [17]: inactive
- Potency [18]: inactive

SMILES: NC(=O)c1cc(N2CC2)c([N+](=O)[O-])cc1[N+](=O)[O-]
- Potency [17]: inactive

SMILES: CCn1cnc2c(Nc3cccc(Cl)c3)nc(N[C@@H]3CCCC[C@@H]3N)nc21
- Potency [17]: 8.91 µM (active)
- Potency [18]: inactive

SMILES: N[C@@H](Cn1oc(=O)[nH]c1=O)C(=O)O
- Potency [17]: inactive
- Potency [18]: inactive

SMILES: NNC(N)=O
- Potency [17]: inactive

SMILES: O=C(NC1CN2CCC1CC2)c1cc2ccoc2cn1 (centres undefined)
- Potency [17]: inactive

SMILES: OCc1cnc[nH]1
- Potency [17]: inactive
- Potency [18]: inactive

SMILES: CCCC[N+]1(C)C2CC(OC(=O)[C@H](CO)c3ccccc3)CC1C1OC12 (some centres undefined)
- Potency [17]: inactive
- Potency [18]: inactive

SMILES: CCCN1CCC[C@@H](c2cccc(O)c2)C1
- Potency [17]: inactive
- Potency [18]: inactive

SMILES: NC(N)=NOCC[C@H](N)C(=O)O
- Potency [17]: inactive

SMILES: O=c1ccc2[nH]cc(C3=CCNCC3)c2[nH]1
- Potency [17]: 56.2 µM (active)
- Potency (Furin (Homo sapiens)): 24.1 µM (active)
- Potency [19]: 24.1 µM (active)

SMILES: [Cl-].[Cl][Pt].[NH2-].[NH2-].c1ccncc1
- Potency [17]: 7.08 µM (active)
- Potency [18]: inactive

SMILES: CCCN1CC[C@@H]2c3cc(O)ccc3CC[C@@H]21
- Potency [17]: inactive
- Potency [18]: inactive

SMILES: NCC(O)c1cc(O)c(O)cc1F (centres undefined)
- Potency [17]: 56.2 µM (active)
- Potency [18]: inactive

SMILES: COc1ccc(CNC(=O)/C=C/c2ccc3[nH]cc(CCN(C)C)c3c2)cc1
- Potency [17]: inactive
- Potency [18]: inactive

SMILES: CC12NC(Cc3ccccc31)c1ccccc12 (centres undefined)
- Potency [17]: inactive
- Potency [18]: inactive

SMILES: CCCn1c(=O)c2[nH]c(C3CCCC3)nc2n(CCCOC(=O)c2ccc(S(=O)(=O)F)cc2)c1=O
- Potency [17]: inactive
- Potency [18]: inactive

SMILES: CCCN1CCc2cccc3c2[C@H]1Cc1ccc(O)c(O)c1-3
- Potency [17]: 15.8 µM (active)

SMILES: COc1ccc(OC)c(C(O)C(C)N)c1 (centres undefined)
- Potency [17]: inactive

SMILES: CC(Cc1ccc(OCC(=O)O)cc1)NCC(O)c1cccc(Cl)c1 (centres undefined)
- Potency [17]: inactive

SMILES: C=CCN1C[C@@H](C)N([C@H](c2ccc(C(=O)N(CC)CC)cc2)c2cccc(OC)c2)C[C@@H]1C
- Potency [17]: inactive
- Potency [18]: inactive

SMILES: C[N+](C)(C)CC#CCN1CCCC1=O
- Potency [17]: 28.2 µM (active)
- Potency [18]: inactive

SMILES: O=C1/C(=C/c2ccccc2)C[C@@]2(O)[C@H]3Cc4ccc(O)c5c4[C@@]2(CCN3CC2CC2)[C@H]1O5
- Potency [17]: 50.1 µM (active)

SMILES: O=[N+]([O-])/C=C/c1ccc2c(c1)OCO2
- Potency [17]: 39.8 µM (active)
- Potency [18]: inactive

SMILES: CN(N=O)c1ccc(O)c(O)c1
- Potency [17]: 35.5 µM (active)

SMILES: CCCCCOc1cc2c(cc1-c1cc(/C=C/C(=O)O)ccc1O)C(C)(C)CCC2(C)C
- Potency [19]: 9.87 µM (active)

SMILES: C[C@@]1(C(=O)O)CC[C@]2(C)CC[C@]3(C)C4=CC(=O)c5cc(O)c(O)cc5[C@]4(C)CC[C@@]3(C)[C@@H]2C1
- Potency [19]: inactive
